Measured values published in article PMC5540273 (PLoS ONE, 2017).

Legend:
Details in all cases: concentration: 1 μM, replicates: in singlicate; n = 1
FLT3 = system: FLT3
FLT4 = system: FLT4
FRK = system: FRK
FYN = system: FYN
GAK = system: GAK
GCN2(Kin.Dom.2,S808G) = system: T1, GCN2(Kin.Dom.2,S808G)
T1 construct: gene EIF2AK4

GRK1 = system: GRK1
GRK2 = system: T2, GRK2
T2 construct: gene ADRBK1

GRK3 = system: T3, GRK3
T3 construct: gene ADRBK2

GRK4 = system: GRK4
GRK7 = system: GRK7
GSK3A = system: GSK3A
GSK3B = system: GSK3B
HASPIN = system: T4, HASPIN
T4 construct: gene GSG2

HCK = system: HCK
HIPK1 = system: HIPK1
HIPK2 = system: HIPK2
HIPK3 = system: HIPK3
HIPK4 = system: HIPK4
HPK1 = system: HPK1
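Further: KINOMEscan kinase panel screen.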

Row | SMILES | %Inh (FLT3) | %Inh (FLT4) | %Inh (FRK) | %Inh (FYN) | %Inh (GAK) | %Inh (GCN2(Kin.Dom.2,S808G)) | %Inh (GRK1) | %Inh (GRK2) | %Inh (GRK3) | %Inh (GRK4) | %Inh (GRK7) | %Inh (GSK3A) | %Inh (GSK3B) | %Inh (HASPIN) | %Inh (HCK) | %Inh (HIPK1) | %Inh (HIPK2) | %Inh (HIPK3) | %Inh (HIPK4) | %Inh (HPK1)
1 | Cc1ccc(NC(=O)Nc2cccc(Cl)c2)cc1-c1ccc(C(=O)Nc2ccncc2)cc1 [GSK1398468] | 1% | 18% | 47% | 8% | 5% | 0% | 0% | 0% | 23% | 0% | 0% | 22% | 4% | 0% | 0% | 0% | 0% | 3% | 0% | 40%
2 | CC(=O)Nc1nc2cnc(Nc3cc(NC(=O)c4cccc(CCC#N)c4)ccc3C)nc2s1 | 0% | 30% | 83% | 4% | 7% | 0% | 0% | 0% | 0% | 0% | 6% | 0% | 0% | 21% | 21% | 15% | 20% | 6% | 5% | 0%
3 | Clc1cc(Cl)cc(Nc2ccnc(Nc3cc(Cl)cc(Cl)c3)n2)c1 [GSK175726] | 0% | 0% | 45% | 8% | 30% | 0% | 100% | 0% | 7% | 0% | 0% | 30% | 0% | 0% | 10% | 32% | 1% | 7% | 0% | 38%
4 | COc1ccc(Nc2nccc(-c3cccc(NC(=O)c4cc5cc(F)ccc5[nH]4)c3)n2)cc1 [GSK1229782] | 39% | 0% | 40% | 31% | 49% | 4% | 0% | 0% | 45% | 0% | 0% | 31% | 0% | 39% | 0% | 0% | 46% | 0% | 36% | 65%
5 | Cn1ccc2ncnc(Oc3ccc(NC(=O)Nc4ccccc4)cc3)c21 | 97.4% | 15% | 11% | 4% | 4% | 11% | 0% | 0% | 11% | 0% | 0% | 11% | 0% | 24% | 0% | 25% | 17% | 0% | 5% | 0%
6 | Cc1cccc(-c2nc(Nc3ccc4[nH]ncc4c3)c3ccccc3n2)n1 [GW857175] | 13% | 6% | 3% | 0% | 0% | 5% | 3% | 40% | 0% | 10% | 4% | 14% | 21% | 68% | 0% | 0% | 20% | 35% | 3% | 54%
7 | Fc1cc(Cl)ccc1Nc1ccnc2cc(I)ccc12 [GW551191] | 0% | 3% | 20% | 25% | 82% | 5% | 0% | 0% | 32% | 4% | 0% | 26% | 3% | 0% | 0% | 0% | 0% | 0% | 0% | 35%
8 | Cc1cc(N2Cc3ccccc3C2)nc(Nc2ccc(S(=O)(=O)N3CCOCC3)cc2)n1.Cl [GSK1669917] | 0% | 3% | 11% | 0% | 0% | 0% | 0% | 0% | 0% | 0% | 0% | 0% | 0% | 0% | 0% | 0% | 0% | 0% | 0% | 34%
9 | CS(=O)(=O)c1ccc(-c2c(-c3ncn[nH]3)sc(N3CCOCC3)c2C#N)cc1 | 0% | 0% | 8% | 0% | 0% | 11% | 25% | 26% | 26% | 0% | 43% | 0% | 24% | 0% | 43% | 38% | 24% | 28% | 8% | 0%
10 | Cl.Oc1ccc(-c2nc(-c3ccccc3)[nH]c2-c2ccncc2)cc1 [SB-428218] | 0% | 0% | 37% | 23% | 36% | 8% | 57% | 0% | 75% | 0% | 0% | 11% | 0% | 15% | 0% | 5% | 16% | 1% | 0% | 38%
11 | COc1cccc(NC(=O)NC2CCN(c3ccnc(Nc4ccc(F)cc4)n3)C2)c1 (stereo not drawn) [GSK1379721] | 3% | 0% | 0% | 25% | 3% | 0% | 0% | 0% | 18% | 0% | 0% | 21% | 10% | 0% | 0% | 0% | 0% | 7% | 0% | 59%
12 | CCn1c(-c2ccccn2)nc2cnccc21 [SB-736398] | 2% | 0% | 17% | 0% | 9% | 10% | 1% | 5% | 78% | 1% | 0% | 22% | 0% | 47% | 0% | 0% | 13% | 0% | 0% | 38%
13 | CCn1c(-c2cccnc2O)nc2cnccc21 [SB-736715] | 23% | 0% | 0% | 0% | 0% | 8% | 0% | 0% | 21% | 19% | 0% | 0% | 0% | 0% | 0% | 11% | 0% | 0% | 0% | 4%
14 | O=c1cc(N2CCOCC2)nc2n(Cc3cccc(Cl)c3Cl)ccn12 [GSK2286295] | 0% | 3% | 0% | 47% | 6% | 0% | 5% | 0% | 0% | 0% | 0% | 8% | 12% | 1% | 0% | 13% | 0% | 14% | 28% | 31%
15 | Cl.O=C(Nc1cccc(-c2nn3ncccc3c2-c2ccnc(Nc3cccnc3)n2)c1)c1c(F)cccc1F [GSK312879] | 0% | 9% | 15% | 21% | 8% | 0% | 20% | 0% | 27% | 0% | 0% | 48% | 25% | 0% | 52% | 0% | 0% | 11% | 0% | 31%
16 | O=C(Nc1ccccc1)Nc1cccc(Oc2ccc3nccn3n2)c1 | 4% | 67% | 0% | 0% | 0% | 14% | 0% | 0% | 0% | 23% | 0% | 50% | 0% | 4% | 24% | 0% | 27% | 0% | 9% | 33%
17 | Nc1ncnc2[nH]c(-c3ccccc3)nc12 [AH5015] | 0% | 0% | 13% | 39% | 44% | 27% | 0% | 0% | 49% | 0% | 0% | 21% | 23% | 59% | 0% | 19% | 0% | 39% | 21% | 39%
18 | Cc1c(Cn2ccn3c(=O)cc(N4CCOCC4)nc23)cccc1C(F)(F)F [GSK2289044] | 0% | 0% | 0% | 30% | 10% | 0% | 0% | 0% | 0% | 0% | 0% | 1% | 8% | 0% | 0% | 0% | 0% | 24% | 0% | 15%
